According to PubChem BioAssay (NCATS):
A number with no mark means an inactive call. How the calls were made is not given here.

test system: HIV-1 nucleocapsid protein NCp7 (binding to TG oligonucleotide); assay: HIV Nucleocapsid (AID 346); settings: HIV-1 NC / fluorescein-TGTGTGTG probe, fluorescence polarization;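 further: potency is for inhibitors that block NC binding and lower polarization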
In short: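 Fluorescence polarization readout: labelled TG4xF oligo (10 nM) with 100 nM nucleocapsid protein, high-salt (250mM NaCl) Hepes pH 7.5 buffer containing zinc and fresh reducing agents. Compounds added by pin tool; incubation 1 hr, room temperature.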
Potency means the concentration at half of the fitted maximal effect.

| Compound | Potency |
| --- | --- |
| COc1cccc(Nc2ncc3nc(CCc4ccccc4)c(=O)n(C)c3n2)c1 | > 4 µM |
| COc1ccc(-c2nc3cnc(N(C)C)nc3n(C[C@H]3CCCO3)c2=O)cc1 | > 20 µM |
| N#Cc1cccc(-c2nccc(NCc3cccnc3)n2)c1 | > 20 µM |
| N#Cc1cccc(NC(=O)N2CC[C@@]3(CCCN(C(=O)c4cnccn4)C3)C2)c1 | > 20 µM |
| COc1cccc(Cn2c(=O)c(-c3cccs3)nc3cnc(OCc4ccccc4)nc32)c1 | > 20 µM |
| COc1ccccc1CN1CCCC2(CCN(C(C)=O)CC2)C1 | > 20 µM |
| Cc1nc2cnc(N3CCN(C)CC3)nc2n(C2CC2)c1=O | > 20 µM |
| COc1ccc(-c2nc3cnc(N4CCOCC4)nc3n(CCc3ccccc3)c2=O)cc1 | > 20 µM |
| CN(C)C(=O)c1ccc(-c2cncnc2N2CCNCC2)cc1 | > 20 µM |
| Cn1cccc1C(=O)N1CCC2(CCN(C(=O)Nc3cccc(F)c3)CC2)CC1 | > 20 µM |
| CCNc1ncc2nc(-c3ccccc3)c(=O)n(CCc3ccccc3)c2n1 | > 4 µM |
| COc1ccc(CNc2ncnc3ccc(-c4ccccc4CN(C)C)cc23)c(OC)c1 | > 20 µM |
| FC(F)(F)c1ccccc1-c1cc(NCc2ccccc2)ncn1 | > 20 µM |
| Clc1ccccc1-c1nccc(-n2ccnc2)n1 | > 20 µM |
| O=c1c(-c2ccc(F)c(F)c2)nc2cncnc2n1Cc1ccccc1Cl | > 20 µM |
